Assay in all cases: DAPPL (digital affinity profiling via proximity ligation, sequencing); 10 mM Tris-HCl pH 7.5, 50 mM NaCl, 1 mM DTT, 4% glycerol, room temperature, 30 min; GST-TFs on glutathione beads, 16-mer random dsDNA library, 0.1% formaldehyde crosslink after washing; high values mean tight binding
Holding throughout (settings): protein: recombinant; tags: N-terminal GST; dsDNA, one strand shown

In test [1] the target is T1, FLI1 (Homo sapiens, UniProt Q01543 1-452).
T1 sequence: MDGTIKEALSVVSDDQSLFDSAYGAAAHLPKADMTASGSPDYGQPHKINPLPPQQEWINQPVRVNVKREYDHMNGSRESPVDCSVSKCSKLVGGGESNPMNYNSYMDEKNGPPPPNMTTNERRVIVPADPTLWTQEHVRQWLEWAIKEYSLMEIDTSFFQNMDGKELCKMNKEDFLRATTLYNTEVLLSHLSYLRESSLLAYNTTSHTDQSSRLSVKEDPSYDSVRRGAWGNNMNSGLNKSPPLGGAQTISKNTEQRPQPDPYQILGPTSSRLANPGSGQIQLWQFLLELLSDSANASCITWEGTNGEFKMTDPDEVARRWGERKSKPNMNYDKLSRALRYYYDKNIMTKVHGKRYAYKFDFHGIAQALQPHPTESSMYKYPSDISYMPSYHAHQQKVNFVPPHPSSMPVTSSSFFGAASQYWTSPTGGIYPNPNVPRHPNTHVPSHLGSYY
The essentials:
(§1)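 Binding signal is given per hexamer as its read frequency for a factor divided by its frequency in the tag-only sample. GST-fused human transcription factors were expressed in yeast, captured on glutathione beads, barcoded with DNA and pooled with that sample, then incubated with 200 nmole of a 16-mer random double-stranded DNA library in Tris/NaCl/DTT/glycerol buffer for 30 min at room temperature. The pools were then washed, crosslinked, proximity-ligated, amplified by PCR and sequenced on an Illumina NextSeq500.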

The target in test [2] is T2, ELK1 (Homo sapiens, UniProt P19419 1-428).
T2 sequence: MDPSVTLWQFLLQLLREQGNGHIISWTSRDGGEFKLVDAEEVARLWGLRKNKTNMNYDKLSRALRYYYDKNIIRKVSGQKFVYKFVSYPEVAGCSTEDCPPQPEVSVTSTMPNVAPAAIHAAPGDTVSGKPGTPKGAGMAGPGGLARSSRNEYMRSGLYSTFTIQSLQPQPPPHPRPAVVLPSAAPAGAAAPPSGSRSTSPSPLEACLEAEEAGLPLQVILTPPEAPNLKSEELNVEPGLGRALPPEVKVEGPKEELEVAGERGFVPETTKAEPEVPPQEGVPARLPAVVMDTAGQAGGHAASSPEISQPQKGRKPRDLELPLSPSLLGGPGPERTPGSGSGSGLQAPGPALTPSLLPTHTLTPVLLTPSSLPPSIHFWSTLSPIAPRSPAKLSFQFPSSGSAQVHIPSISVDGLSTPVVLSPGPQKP
The method in brief: as §1

For test [3], the target named is T3, GABPA (Homo sapiens, UniProt Q06546 1-454).
T3 sequence: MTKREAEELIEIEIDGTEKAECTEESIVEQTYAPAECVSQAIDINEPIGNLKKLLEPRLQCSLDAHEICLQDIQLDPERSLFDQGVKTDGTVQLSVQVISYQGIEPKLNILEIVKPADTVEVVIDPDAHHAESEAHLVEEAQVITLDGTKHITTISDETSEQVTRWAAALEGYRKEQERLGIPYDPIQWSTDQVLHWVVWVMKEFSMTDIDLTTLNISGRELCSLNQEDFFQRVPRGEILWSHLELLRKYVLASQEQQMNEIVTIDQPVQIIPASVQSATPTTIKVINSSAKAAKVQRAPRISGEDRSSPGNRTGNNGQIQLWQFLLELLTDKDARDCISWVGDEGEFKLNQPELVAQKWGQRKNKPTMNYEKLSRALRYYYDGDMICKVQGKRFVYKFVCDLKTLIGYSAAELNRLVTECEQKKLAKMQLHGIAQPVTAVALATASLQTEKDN
The essentials: as §1

For test [4], the target named is T4, ERG (Homo sapiens, UniProt P11308 1-479).
T4 sequence: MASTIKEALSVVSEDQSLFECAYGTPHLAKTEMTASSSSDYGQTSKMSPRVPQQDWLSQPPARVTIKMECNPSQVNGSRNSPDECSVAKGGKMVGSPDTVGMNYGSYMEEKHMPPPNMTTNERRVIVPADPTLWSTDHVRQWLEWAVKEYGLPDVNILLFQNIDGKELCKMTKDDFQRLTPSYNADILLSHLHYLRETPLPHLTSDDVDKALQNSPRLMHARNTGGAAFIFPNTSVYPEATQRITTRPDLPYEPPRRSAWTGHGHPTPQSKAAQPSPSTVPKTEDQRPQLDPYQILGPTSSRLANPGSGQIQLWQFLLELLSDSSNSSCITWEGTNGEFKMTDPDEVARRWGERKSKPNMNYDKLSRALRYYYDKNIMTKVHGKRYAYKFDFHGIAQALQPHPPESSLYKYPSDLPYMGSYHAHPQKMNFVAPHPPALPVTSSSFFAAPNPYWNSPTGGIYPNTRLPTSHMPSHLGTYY
The essentials:
as §1

Test [5] deals with ELF1 (Homo sapiens, UniProt P32519 1-619). The essentials: as §1
In test [6] the target is T5, EHF (Homo sapiens, UniProt Q9NZC4 1-300).
T5 sequence: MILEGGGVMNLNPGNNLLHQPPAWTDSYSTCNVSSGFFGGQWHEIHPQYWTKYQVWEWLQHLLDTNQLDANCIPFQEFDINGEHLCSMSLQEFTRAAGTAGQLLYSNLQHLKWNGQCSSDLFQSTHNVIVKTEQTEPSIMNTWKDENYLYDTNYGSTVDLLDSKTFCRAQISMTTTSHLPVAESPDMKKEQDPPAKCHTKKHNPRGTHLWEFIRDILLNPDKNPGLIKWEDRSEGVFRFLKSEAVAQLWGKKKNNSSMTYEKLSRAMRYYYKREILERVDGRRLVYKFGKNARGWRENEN
The essentials: as §1

Test [7] deals with SPI1 (Homo sapiens, UniProt P17947 1-270). The essentials:
as §1

Test [8] deals with SPIB (Homo sapiens, UniProt Q01892 1-262). The essentials: as §1
Test [9] deals with T6, ELK3 (Homo sapiens, UniProt P41970 1-407).
T6 sequence: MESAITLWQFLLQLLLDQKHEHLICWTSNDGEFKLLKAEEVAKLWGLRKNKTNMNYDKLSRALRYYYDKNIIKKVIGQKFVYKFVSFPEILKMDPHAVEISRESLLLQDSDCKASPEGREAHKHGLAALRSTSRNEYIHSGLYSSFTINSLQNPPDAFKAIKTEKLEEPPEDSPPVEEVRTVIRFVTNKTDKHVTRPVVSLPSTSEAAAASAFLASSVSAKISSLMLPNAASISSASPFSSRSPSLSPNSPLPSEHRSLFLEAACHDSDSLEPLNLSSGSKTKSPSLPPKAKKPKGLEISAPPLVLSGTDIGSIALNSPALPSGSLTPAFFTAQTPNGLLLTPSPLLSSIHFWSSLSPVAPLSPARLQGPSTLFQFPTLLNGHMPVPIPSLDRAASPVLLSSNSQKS
The method in brief:
as §1

For eight sequences, binding signal results are on record in article PMC7862700, “An all-to-all approach to the identification of sequence-specific readers for epigenetic DNA modifications on cytosine”.

SPIB, sequence (Q01892 whole entry): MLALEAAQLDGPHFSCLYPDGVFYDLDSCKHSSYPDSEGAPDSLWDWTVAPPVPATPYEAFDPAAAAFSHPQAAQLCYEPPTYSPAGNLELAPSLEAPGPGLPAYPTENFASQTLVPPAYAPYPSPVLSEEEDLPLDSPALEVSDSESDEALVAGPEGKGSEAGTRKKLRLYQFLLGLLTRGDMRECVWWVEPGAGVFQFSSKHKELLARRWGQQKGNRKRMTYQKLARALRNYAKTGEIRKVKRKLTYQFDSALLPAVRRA
ELF1, sequence (P32519 whole entry): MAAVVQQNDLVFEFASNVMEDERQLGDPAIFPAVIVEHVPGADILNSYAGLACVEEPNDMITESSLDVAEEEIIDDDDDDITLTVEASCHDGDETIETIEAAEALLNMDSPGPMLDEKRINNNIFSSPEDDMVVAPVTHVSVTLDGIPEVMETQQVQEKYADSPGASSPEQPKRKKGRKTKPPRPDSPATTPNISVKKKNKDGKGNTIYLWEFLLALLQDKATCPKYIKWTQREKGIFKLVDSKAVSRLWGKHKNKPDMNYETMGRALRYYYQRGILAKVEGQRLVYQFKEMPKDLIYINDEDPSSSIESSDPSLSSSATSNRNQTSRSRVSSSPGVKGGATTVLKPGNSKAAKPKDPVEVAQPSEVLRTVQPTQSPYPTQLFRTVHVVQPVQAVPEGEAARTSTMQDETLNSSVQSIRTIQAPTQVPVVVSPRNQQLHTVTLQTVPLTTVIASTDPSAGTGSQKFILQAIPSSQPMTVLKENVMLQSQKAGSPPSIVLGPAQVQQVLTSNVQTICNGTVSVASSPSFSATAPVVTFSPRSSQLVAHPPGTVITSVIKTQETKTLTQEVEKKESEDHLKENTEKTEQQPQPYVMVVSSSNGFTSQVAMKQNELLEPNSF

As to CGAACC, the binding signal in test [1] is 1.1 fold enrichment (6-mer frequency, TF over GST control); in [2], 1.29 fold enrichment (6-mer frequency, TF over GST control); in test [3] it was 1.22 fold enrichment (6-mer frequency, TF over GST control); in test [4], 1.15 fold enrichment (6-mer frequency, TF over GST control); in test [5], 1.23 fold enrichment (6-mer frequency, TF over GST control); in [6], 1.19 fold enrichment (6-mer frequency, TF over GST control). For the same sequence, the binding signal in test [7] is 1.17 fold enrichment (6-mer frequency, TF over GST control); in test [8] it was 1.13 fold enrichment (6-mer frequency, TF over GST control); in [9] it was 1.21 fold enrichment (6-mer frequency, TF over GST control).

For ATCTAA, the binding signal was 1.21 fold enrichment (6-mer frequency, TF over GST control) in [1]; 1.24 fold enrichment (6-mer frequency, TF over GST control) in test [2]; 1.23 fold enrichment (6-mer frequency, TF over GST control) in [3]; 1.17 fold enrichment (6-mer frequency, TF over GST control) in test [4]; 1.23 fold enrichment (6-mer frequency, TF over GST control) in test [5]; 1.23 fold enrichment (6-mer frequency, TF over GST control) in test [6]. Also, the binding signal in test [7] is 1.13 fold enrichment (6-mer frequency, TF over GST control); in test [8] it was 1.21 fold enrichment (6-mer frequency, TF over GST control); in test [9] it was 1.16 fold enrichment (6-mer frequency, TF over GST control).

Consider TCTGCT, for which the binding signal in [1] is 1.26 fold enrichment (6-mer frequency, TF over GST control); in test [2], 1.3 fold enrichment (6-mer frequency, TF over GST control); in test [3], 1.33 fold enrichment (6-mer frequency, TF over GST control); in [4], 1.22 fold enrichment (6-mer frequency, TF over GST control); in [5] it was 1.45 fold enrichment (6-mer frequency, TF over GST control); in test [6], 1.55 fold enrichment (6-mer frequency, TF over GST control). The binding signal is 1.27 fold enrichment (6-mer frequency, TF over GST control) in [7]; 1.22 fold enrichment (6-mer frequency, TF over GST control) in test [8]; 1.2 fold enrichment (6-mer frequency, TF over GST control) in [9].

Regarding TTATGC, the binding signal is 1.34 fold enrichment (6-mer frequency, TF over GST control) in [1]; 1.34 fold enrichment (6-mer frequency, TF over GST control) in test [2]; 1.22 fold enrichment (6-mer frequency, TF over GST control) in [3]; 1.31 fold enrichment (6-mer frequency, TF over GST control) in [4]; 1.15 fold enrichment (6-mer frequency, TF over GST control) in test [5]; 1.43 fold enrichment (6-mer frequency, TF over GST control) in [6]. Moreover, the binding signal is 1.34 fold enrichment (6-mer frequency, TF over GST control) in test [7]; 1.26 fold enrichment (6-mer frequency, TF over GST control) in [8]; 1.16 fold enrichment (6-mer frequency, TF over GST control) in test [9].

Regarding CTTCTG, the binding signal was 1.48 fold enrichment (6-mer frequency, TF over GST control) in test [1]; 1.34 fold enrichment (6-mer frequency, TF over GST control) in [2]; 1.26 fold enrichment (6-mer frequency, TF over GST control) in test [3]; 1.3 fold enrichment (6-mer frequency, TF over GST control) in test [4]; 1.34 fold enrichment (6-mer frequency, TF over GST control) in [5]; 1.27 fold enrichment (6-mer frequency, TF over GST control) in [6]. Further, the binding signal is 1.36 fold enrichment (6-mer frequency, TF over GST control) in test [7]; 1.32 fold enrichment (6-mer frequency, TF over GST control) in test [8]; 1.4 fold enrichment (6-mer frequency, TF over GST control) in [9].

Take AAGCCT: the binding signal in test [1] was 1.21 fold enrichment (6-mer frequency, TF over GST control); in [2] it was 1.22 fold enrichment (6-mer frequency, TF over GST control); in test [3], 1.24 fold enrichment (6-mer frequency, TF over GST control); in [4] it was 1.21 fold enrichment (6-mer frequency, TF over GST control); in test [5] it was 1.25 fold enrichment (6-mer frequency, TF over GST control); in [6] it was 1.16 fold enrichment (6-mer frequency, TF over GST control). The binding signal in test [7] is 1.14 fold enrichment (6-mer frequency, TF over GST control); in test [8] it was 1.22 fold enrichment (6-mer frequency, TF over GST control); in [9], 1.25 fold enrichment (6-mer frequency, TF over GST control).

For AAAACC, the binding signal in test [1] is 1.12 fold enrichment (6-mer frequency, TF over GST control); in test [2], 1.05 fold enrichment (6-mer frequency, TF over GST control); in [3], 1.16 fold enrichment (6-mer frequency, TF over GST control); in test [4], 1.13 fold enrichment (6-mer frequency, TF over GST control); in test [5], 1.21 fold enrichment (6-mer frequency, TF over GST control); in test [6], 1.18 fold enrichment (6-mer frequency, TF over GST control). The binding signal in test [7] was 1.27 fold enrichment (6-mer frequency, TF over GST control); in [8], 1.19 fold enrichment (6-mer frequency, TF over GST control); in test [9], 1.26 fold enrichment (6-mer frequency, TF over GST control).

As to AAACGC, the binding signal is 1.24 fold enrichment (6-mer frequency, TF over GST control) in test [1]; 1.17 fold enrichment (6-mer frequency, TF over GST control) in test [2]; 1.28 fold enrichment (6-mer frequency, TF over GST control) in [3]; 1.34 fold enrichment (6-mer frequency, TF over GST control) in [4]; 1.27 fold enrichment (6-mer frequency, TF over GST control) in test [5]; 1.25 fold enrichment (6-mer frequency, TF over GST control) in test [6]. Moreover, the binding signal in test [7] is 1.22 fold enrichment (6-mer frequency, TF over GST control); in [8] it was 1.22 fold enrichment (6-mer frequency, TF over GST control); in test [9], 1.15 fold enrichment (6-mer frequency, TF over GST control).
